Assay results: ChEMBL document CHEMBL3433997, “St. Jude Leishmania screening dataset” (2016)

The compounds below were run against Glucose transporter (Leishmania mexicana) (UniProt O61059) (assay: ST_JUDE_LEISH: Cytotoxicity at 2uM final concentration against transgenic Leishmania Mexicana promastigotes LmGT2 that are glucose transport deficient and complemented with the L. Mexicana glucose transporter 2. Activity is measured by DNA content using SYBR green in vitro).
Format: functional

Row | SMILES | inhibition [%]
1 | CCOC(=O)N/N=C/[C@H](CCc1ccccc1)NC(=O)[C@H](CC(C)C)NC(=O)c1cc2cccc(OC)c2o1 | 5.67
2 | Oc1cc(Nc2ccnc3ccc(I)cc23)c(F)cc1Cl | -1.45
3 | COc1cccc(NC(=O)Nc2ccc(C)c(-c3ccc(C(=O)Nc4ccncc4)cc3)c2)c1 | -0.17
4 | COc1ccccc1C1CC(c2ccccc2)=NN1C(=O)c1ccco1 (stereo not given) | -4.34
5 | O=C(/C=C/c1ccccc1Cl)Nc1ccc(Br)c(OCCN2CCN(CCN3CCCC3)CC2)c1 | 4.6
6 | Oc1c(C(Nc2nc3ccccc3s2)c2ccc(OC(F)F)cc2)ccc2cccnc12 (stereo not given) | -1.77
7 | CS(=O)(=O)c1ccc(-c2cc(C(F)(F)F)nc(N[C@@H]3CCCC[C@H]3OCc3ccccc3)n2)cc1 | 1.66
8 | O=C(Nc1cccc(CN2CCCN(CCc3ccccc3)CC2)c1)c1ccc(Cl)c(Cl)c1 | -3.05
9 | N#Cc1ccc2c(c1)CCN(CCC1CCC(NC(=O)/C=C/c3nc4ccccc4s3)CC1)CC2 (stereo not given) | -0.08
10 | Cc1nnsc1C(=O)Nc1cccc(-c2ccc(-c3nc4cc(F)ccc4[nH]3)s2)c1 | -2.44
11 | Cc1nnc2c(NC(=O)NC3CCCC3)cc3cc(-c4ccc(CN5CCN(C)CC5)cc4)ccc3n12 | 4.79
12 | Cc1ccc(NC(=O)c2cc(S(=O)(=O)NC(C)(C)C)ccc2C)nc1 | 2.32
13 | COc1cccc2cc(C(=O)N[C@@H](CC(C)C)C(=O)N[C@H](/C=N/N3C(=O)CN(Cc4ccccc4)C3=O)CCc3ccccc3)oc12 | 6.11
14 | CC1(C)N=C(N)N=C(N)N1OCc1ccc2c(c1)OCO2 | 13.4
15 | COc1ccc(-c2cccc(CNCc3ccc(F)cc3)c2)cc1S(=O)(=O)NCCN1CCCC1 | 6.87
16 | Clc1ccc(-c2cc3c(NCc4ccncc4)nccc3s2)cc1 | 2.2
17 | COc1ccc(O)c(C(=O)c2cc(C#N)c(=O)n(-c3ccc(Oc4ccccc4)cc3)c2)c1 | 9.41
18 | Cc1cc(O)c(CN(C)Cc2ccc3c(c2)OCO3)cc1C(C)C | 0.04
19 | CC1CCC(NCc2ccc3c(CNC4CCC(C)CC4)c(O)ccc3c2O)CC1 (stereo not given) | -1.56
20 | FC(F)(F)c1ccc(/C=C/c2cncnc2Nc2ccc3[nH]c(Cc4ccccc4)nc3c2)cc1 | 3.94

Row | SMILES | inhibition [%]
21 | N#Cc1ccc2c(c1)CCN(CCC1CCC(NC(=O)c3cc4cccc([N+](=O)[O-])c4[nH]3)CC1)C2 (stereo not given) | 9.97
22 | CCCNC(=O)Nc1ccc(N(C)c2ccnc(NC3CC3)n2)cc1 | 5.87
23 | CCn1c(Sc2ccc(C#N)c([N+](=O)[O-])c2)nnc1-c1ccc(OC)cc1 | 2.61
24 | Cc1nc(C)n(CC(=O)Nc2cccc(-c3cccc(-c4nc5cc(C(F)(F)F)ccc5[nH]4)c3)c2)n1 | 7.09
25 | CN(C)CCOc1ccc(N2CCN(CCCCNC(=O)c3ccc(/C=C/c4cc(Cl)cc(Cl)c4)cc3)CC2)cc1 | -0.38
26 | COc1cc(C)nc2ccc(NC(=O)c3cc([N+](=O)[O-])cc([N+](=O)[O-])c3)cc12 | 3.33
27 | Cc1[nH]c(C)c(Cc2ccc(Oc3ccc(OC(F)(F)F)cc3)cc2)c(=O)c1Br | -3.03
28 | O=C(Nc1ccc(CCNC2=NCCN2)cc1)Nc1ccc(CCNC2=NCCN2)cc1 | 3.62
29 | COc1ccc(C(=O)N2CCN(c3ccc([N+](=O)[O-])c(NC4CC4)c3)CC2)cc1Br | 12.6
30 | Cc1ccc(Nc2ccnc(Nc3ccc(C)c(F)c3)n2)cc1O | 3.98
31 | Cc1cc(N2CCCC2)nc(Nc2ccc(NC(=O)c3ccccc3F)cc2)n1 | -0.95
32 | CC(C)C[C@@H](/C=N/N1CCNC1=O)NC(=O)[C@H](CC(C)C)NC(=O)c1ccc(OCCN2CCOCC2)cc1 | 0.69
33 | CCCCCCN1CCN(Cc2cccc(NC(=O)c3cc4ccccc4o3)c2)CC1 | 1.59
34 | N#Cc1ccc(-c2ccc(C(=O)NC3CCN(CCN4CCC(c5cn(CCOC6CCCCO6)c6ccccc56)CC4)CC3)cc2)cc1 (stereo not given) | 21.2
35 | COc1ccc(Cl)cc1N1CCN(CCCNC(=O)c2ccc(-c3nc4ccc(C(F)(F)F)cc4[nH]3)c(C)c2)CC1 | 0.17
36 | N#Cc1cnc(Nc2ccc(Oc3ccccc3)cc2)nc1Nc1cccc(S(N)(=O)=O)c1 | 5.25
37 | Cc1cccc(C)c1/N=C1\NC(=S)N(c2cccc(Cl)c2)C12CCC(C(C)(C)C)CC2 (stereo not given) | 0.24
38 | O=C(CN1CCN(C(=O)c2ccco2)CC1)Nc1ccc(Br)cc1Cl | -0.59
39 | CC(=NNC(=N)N)c1ccc2c(ccc3ccccc32)c1 | 0.58
40 | COc1ccc2nccc(NCC3(O)CCN(CC(O)c4ccc5c(c4)NC(=O)CS5)CC3)c2n1 (stereo not given) | 2.58
